# Assay outcomes from PubChem BioAssay.
# An excerpt weighted towards active compounds, which were near 4% of everything screened.
# TRHR enhancer: TRH receptor (human) allosteric enhancement; enhancement, % at 2 µM; TRHR cells, fluo-8 calcium fluorescence, EC20 TRH enhancement; 0.66% of 360,000 active; in the data active = enhancement above about 30%; note: 0% is about no effect
#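 Enhancer read-out: after compound pinning and an initial kinetic agonist-mode read, an EC20 of TRH (10 nM final) was injected and fluo-8 calcium signal (Ex 480/Em 530) followed at 1 s/cycle for 100 cycles in TRHR-expressing cells.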
# Glioma ERSR ind: ER stress response induction in glioma; U87-MG GRP78 promoter luciferase reporter, 16 h; Potency, µM, inactives show at the highest dose activation, hits mostly activators; 0.02% of 420,000 active; AID 602332; active = well fitted activation curve with a large enough effect; note: potency is the fitted concentration of half-maximal effect; series mostly up to about 76 µM; % of control where 0% means no effect; nearly all actives have a fitted effect of over 35% in size
#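 Stably transfected U87-MG glioma cells carrying a GRP78-based luciferase sensor; 16 h compound incubation. Luminescence end-point read 10 min after Bright-Glo addition at room temperature.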
# D1 PAM: human D1 dopamine receptor positive modulation | P21728 | HEK293 TREx D1 cells, calcium flux, dopamine EC20 potentiation | potentiation, % at 10 µM | 0.036% of 360,000 active; in the data active = potentiation above about 30%; note: 0% is about no effect
# Target sequence (P21728 whole entry, looked up): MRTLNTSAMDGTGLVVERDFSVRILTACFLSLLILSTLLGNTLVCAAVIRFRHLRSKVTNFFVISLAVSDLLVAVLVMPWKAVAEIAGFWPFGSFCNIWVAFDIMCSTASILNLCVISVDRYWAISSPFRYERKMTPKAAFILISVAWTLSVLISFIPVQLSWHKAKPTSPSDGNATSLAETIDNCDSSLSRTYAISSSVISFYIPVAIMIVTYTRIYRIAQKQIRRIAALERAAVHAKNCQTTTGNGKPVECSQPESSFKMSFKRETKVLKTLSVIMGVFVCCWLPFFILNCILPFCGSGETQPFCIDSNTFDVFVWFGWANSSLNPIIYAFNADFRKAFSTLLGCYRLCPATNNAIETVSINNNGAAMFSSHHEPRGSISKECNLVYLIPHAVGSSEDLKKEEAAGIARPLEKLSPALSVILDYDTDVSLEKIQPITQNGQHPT
# D1 antag: blocks dopamine activation of the human D1 receptor. P21728. 3.2% of 360,000 active. activity change, negative = inhibition, % at 10 µM. HEK293 TREx D1 cells, calcium flux, dopamine EC80; active compounds read low. AID 504652; in the data active = activity change below about -30%; note: % is set by controls: 0 for no effect and ±100 for the full control effect
#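 After overnight tetracycline induction at 30 C, force-coupled D1 HEK293 cells took up a no-wash calcium dye at room temperature. Compounds were added and monitored 180 s, and the response to EC80 dopamine was then recorded.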
# TRHR ag: TRH receptor (human) agonism; P34981; TRHR cells, calcium flux fluo-8, FDSS agonist mode; AID 493084; 0.18% of 360,000 active; activation, % at 2 µM; note: 0% is about no effect
#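 In this calcium-flux screen, cells bearing human TRHR are dye-loaded with fluo-8, baselined for 10 cycles, then exposed to library compounds; positive kinetic calcium responses during the agonist phase mark hits, with TRH as control.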
# D1 ag: agonists of human D1 dopamine receptor; activation, % at 2 µM; P21728; HEK293 T-REx D1 cells, calcium flux, agonist mode; 1% of 360,000 active; note: 0% is about no effect
#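 Tetracycline-induced HEK293 TREx D1 cells, force-coupled to calcium signalling, were dye-loaded with a no-wash calcium kit. Compound was pin-added after a 10 s baseline. Fluorescence was read kinetically at 1 cycle/s for 180 s, with calcium rises flagged as agonism.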
# The depositor's hits bear a star; u = inconclusive; x = not tested or not shown. Cut-off read from the data, not from the text of the source, unless noted: active = activation above about 30%; inactive = the rest.
SMILES,TRHR enhancer,Glioma ERSR ind,D1 PAM,D1 antag,TRHR ag,D1 ag
CCc1nnc(NC(=O)CSc2nnc(CNc3cccc(C)c3)n2-c2ccccc2)s1,-4,-3%,-3,-31*,1,1
COc1ccc(-c2nc(-c3cccc(C)c3)no2)cc1OC,2,4%,5,-3,0,1
Oc1ccc(/C=N/N(c2ccccc2)c2ccccc2)cc1O,-9,u,1,-38*,1,2
CC1SC(C)C(=O)N(CC(=O)NCc2ccc(F)cc2)C1=O (configuration not stated),39*,-1%,-1,8,0,0
CNC(=O)c1c(NC(=O)c2ccc(S(=O)(=O)N3CCCC3)cc2)sc2c1CCN(C(C)C)C2,3,x,-1,4,47*,89*
O=C(Nc1ccccc1)C1CCN(S(=O)(=O)c2cccs2)CC1,-8,-3%,-3,-7,0,4
CC[C@H](C)[C@H](NC(=O)[C@H](C)NC(=O)[C@H](Cc1cnc[nH]1)NC(=O)[C@@H]1CCCN1C(=O)CNC(=O)[C@H](CC(C)C)NC(=O)[C@H](CC(C)C)NC(=O)[C@H](Cc1ccc(O)cc1)NC(=O)CNC(=O)[C@H](C)NC(=O)[C@H](CO)NC(=O)[C@H](CC(N)=O)NC(=O)[C@H](CC(C)C)NC(=O)[C@@H](NC(=O)[C@H](Cc1c[nH]c2ccccc12)NC(=O)CN)[C@@H](C)O)C(=O)N[C@@H](CC(=O)O)C(=O)N[C@@H](CC(N)=O)C(=O)N[C@@H](Cc1cnc[nH]1)C(=O)N[C@@H](CCCNC(=N)N)C(=O)N[C@@H](CO)C(=O)N[C@@H](Cc1ccccc1)C(=O)N[C@@H](CO)C(=O)N[C@@H](CC(=O)O)C(=O)N[C@@H](CCCCN)C(=O)N[C@@H](Cc1cnc[nH]1)C(=O)NCC(=O)N[C@@H](CC(C)C)C(=O)N[C@H](C(N)=O)[C@@H](C)O,x,-7%,x,x,x,x
O=C(O)C1CCN(c2ccc(S(=O)(=O)N3CCOCC3)cc2[N+](=O)[O-])CC1,-5,-5%,-4,-24,0,4
CCN1CCN(CCNC(=O)c2ccc(/C=C3/Sc4ccccc4N(Cc4ccccc4C)C3=O)cc2)CC1,18,-9%,-14,-21,8,40*
Cc1ccc(CCNC(=O)c2ccc3[nH]c(C)c(C)c3c2)cc1,-3,-1%,-4,-44*,0,0
Cc1cc(C)cc(/C=C/C2OCC(O)C2Oc2ccc(C3CCCC3)cc2)c1 (configuration not stated),x,-4%,x,x,x,x
CCN1CCN(c2ccc(S(=O)(=O)N3CCCCC3)cc2NC(=O)c2ccccc2)CC1,-1,-5%,7,15,0,2
CC(=O)c1ccc(NC(=S)NCCc2cccc(Cl)c2)cc1,-1,2%,-6,-37*,1,22
COc1ccc([C@@H]2CC(=O)c3c(O)cc(O[C@@H]4O[C@H](CO)[C@@H](O)[C@H](O)[C@H]4OC4O[C@@H](C)[C@H](O)[C@@H](O)[C@H]4O)cc3O2)cc1O (some centres not stated),x,-2%,x,x,x,x
COc1ccccc1Cn1c(=S)[nH]c2cc(C(=O)NCc3cccnc3)ccc2c1=O,-5,4%,-3,-31*,0,5
Cc1nc2nc(SCC(=O)C(C)(C)C)[nH]c2cc1Br,-6,-4%,-8,-47*,1,0
COc1ccc(Br)cc1C1CC(=O)N2CN(Cc3ccccc3)CSC2=C1C#N (configuration not stated),0,-4%,-1,-31*,1,2
O=C(N/N=C\c1c(O)ccc2ccccc12)c1cncc(Br)c1,38*,-5%,5,-21,105*,314*
CCN(CC)CCNC(=O)c1ccc(NC(=O)c2cccc(S(=O)(=O)N3CCCCCC3)c2)cc1,x,-2%,x,x,x,x
CCc1cccc(CC)c1NC(=S)Nc1cccc(Cl)c1Cl,-1,0%,-1,1,0,1
COC(=O)CCCC(=O)N1CCCC(CCC(=O)NCc2ccc(F)c(F)c2)C1 (configuration not stated),7,0%,-6,-44*,-1,8
COc1cccc(CN2CCNC(=O)C2CC(=O)NCCN2CCCCC2=O)c1 (configuration not stated),-4,-2%,2,-2,1,2
CCc1sc(C(=O)NCCc2ccc(S(N)(=O)=O)cc2)cc1C,13,5%,-8,4,-1,3
CCc1ccc(NC(=O)CSc2nnc(-c3ccccc3)n2C)cc1,x,-3%,x,x,x,x
COc1ccccc1NS(=O)(=O)c1ccc2c(c1)NC(=O)C(C)S2 (configuration not stated),-10,-5%,-4,1,0,32*
CCOC(=O)C1=C(c2ccccc2)c2cc(OC)ccc2OC1C(=O)OCC (configuration not stated),x,0%,x,x,x,x
COc1cc(NC(=O)Cn2cnc3c(OCc4ccccc4)ncnc32)cc(OC)c1OC,x,-4%,x,x,x,x
NCC12CC3CC(C1)CC(c1ccc(Cl)cc1)(C3)C2,12,0%,-9,-11,2,38*
